PMC7862700, “An all-to-all approach to the identification of sequence-specific readers for epigenetic DNA modifications on cytosine”

Experiments:
Experiment in all cases: DAPPL (digital affinity profiling via proximity ligation, sequencing); 10 mM Tris-HCl pH 7.5, 50 mM NaCl, 1 mM DTT, 4% glycerol, room temperature, 30 min; GST-TFs on glutathione beads, 16-mer random dsDNA library, 0.1% formaldehyde crosslink after washing; high values mean tight binding
Conditions in all cases: protein: recombinant; tags: N-terminal GST; dsDNA, one strand shown
[1] = biological target: T1, FLI1 (Homo sapiens, UniProt Q01543 1-452)
T1 sequence: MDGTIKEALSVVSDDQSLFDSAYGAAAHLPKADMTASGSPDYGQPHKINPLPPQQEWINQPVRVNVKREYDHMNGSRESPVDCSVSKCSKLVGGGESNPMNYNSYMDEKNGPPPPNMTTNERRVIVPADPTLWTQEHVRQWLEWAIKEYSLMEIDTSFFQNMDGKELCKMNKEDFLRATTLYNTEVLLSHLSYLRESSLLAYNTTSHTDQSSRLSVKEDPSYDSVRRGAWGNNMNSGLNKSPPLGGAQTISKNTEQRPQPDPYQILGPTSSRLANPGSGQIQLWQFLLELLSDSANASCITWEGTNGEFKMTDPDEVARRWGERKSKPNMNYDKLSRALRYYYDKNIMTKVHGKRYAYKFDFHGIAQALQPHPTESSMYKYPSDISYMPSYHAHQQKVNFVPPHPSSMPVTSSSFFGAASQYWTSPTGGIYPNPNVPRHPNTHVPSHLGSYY
How it was run: (§1)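 Human transcription factors were made in yeast as GST fusions, captured on glutathione beads and barcoded with DNA. With a tag-only sample included, the pool was incubated with 200 nmole of a random double-stranded 16-mer DNA library in Tris/NaCl/DTT/glycerol buffer at room temperature for 30 min, then crosslinked with 0.1% formaldehyde after washing, ligated by proximity, amplified and sequenced. For binding signal, each hexamer's read frequency for a factor is divided by its frequency for the tag-only sample.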

[2] = biological target: T2, ELK1 (Homo sapiens, UniProt P19419 1-428)
T2 sequence: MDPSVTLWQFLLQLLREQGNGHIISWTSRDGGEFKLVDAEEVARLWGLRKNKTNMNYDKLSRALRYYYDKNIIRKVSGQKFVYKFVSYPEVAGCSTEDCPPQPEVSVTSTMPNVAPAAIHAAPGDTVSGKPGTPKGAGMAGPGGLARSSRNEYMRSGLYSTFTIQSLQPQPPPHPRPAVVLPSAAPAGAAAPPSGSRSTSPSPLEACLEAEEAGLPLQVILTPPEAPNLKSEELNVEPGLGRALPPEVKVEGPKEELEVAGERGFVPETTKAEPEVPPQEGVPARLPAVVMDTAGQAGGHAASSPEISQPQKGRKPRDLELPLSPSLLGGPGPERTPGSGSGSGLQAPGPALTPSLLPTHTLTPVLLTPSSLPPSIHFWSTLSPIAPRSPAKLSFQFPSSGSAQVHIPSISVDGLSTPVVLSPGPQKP
How it was run: as §1

[3] = biological target: T3, GABPA (Homo sapiens, UniProt Q06546 1-454)
T3 sequence: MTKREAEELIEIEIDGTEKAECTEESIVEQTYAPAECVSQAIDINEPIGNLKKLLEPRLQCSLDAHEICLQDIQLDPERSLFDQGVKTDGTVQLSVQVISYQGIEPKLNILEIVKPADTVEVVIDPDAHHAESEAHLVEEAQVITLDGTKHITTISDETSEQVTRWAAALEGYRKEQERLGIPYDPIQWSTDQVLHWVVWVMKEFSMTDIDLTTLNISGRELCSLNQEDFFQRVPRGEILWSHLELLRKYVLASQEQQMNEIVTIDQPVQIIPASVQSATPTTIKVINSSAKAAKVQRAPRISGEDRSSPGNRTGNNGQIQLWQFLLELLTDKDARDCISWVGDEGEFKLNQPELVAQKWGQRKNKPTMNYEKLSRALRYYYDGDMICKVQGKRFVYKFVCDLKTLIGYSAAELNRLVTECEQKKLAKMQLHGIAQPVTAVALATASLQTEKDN
How it was run: as §1

[4] = biological target: T4, ERG (Homo sapiens, UniProt P11308 1-479)
T4 sequence: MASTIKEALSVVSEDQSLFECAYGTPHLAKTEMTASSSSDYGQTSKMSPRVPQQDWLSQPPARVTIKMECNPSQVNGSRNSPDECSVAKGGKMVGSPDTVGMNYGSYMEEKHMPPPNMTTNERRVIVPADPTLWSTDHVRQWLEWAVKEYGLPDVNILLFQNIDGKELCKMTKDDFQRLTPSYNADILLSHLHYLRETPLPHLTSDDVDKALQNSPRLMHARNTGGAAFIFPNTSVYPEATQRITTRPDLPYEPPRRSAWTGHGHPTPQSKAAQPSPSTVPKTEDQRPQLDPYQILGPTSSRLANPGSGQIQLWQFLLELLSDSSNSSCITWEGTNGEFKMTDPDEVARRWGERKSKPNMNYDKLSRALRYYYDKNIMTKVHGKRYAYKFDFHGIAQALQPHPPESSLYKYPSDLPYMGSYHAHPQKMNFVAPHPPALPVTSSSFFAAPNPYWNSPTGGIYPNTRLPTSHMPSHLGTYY
How it was run: as §1

[5] = biological target: ELF1 (Homo sapiens, UniProt P32519 1-619)
How it was run: as §1

[6] = biological target: T5, EHF (Homo sapiens, UniProt Q9NZC4 1-300)
T5 sequence: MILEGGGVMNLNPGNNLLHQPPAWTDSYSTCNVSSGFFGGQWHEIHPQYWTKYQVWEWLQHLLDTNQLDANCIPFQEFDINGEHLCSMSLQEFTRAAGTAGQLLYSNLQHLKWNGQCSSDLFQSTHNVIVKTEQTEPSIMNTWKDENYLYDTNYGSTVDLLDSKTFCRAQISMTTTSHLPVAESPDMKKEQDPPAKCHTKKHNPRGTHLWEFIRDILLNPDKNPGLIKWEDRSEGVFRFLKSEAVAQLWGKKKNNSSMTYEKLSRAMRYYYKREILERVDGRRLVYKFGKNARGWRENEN
How it was run: as §1

[7] = biological target: SPI1 (Homo sapiens, UniProt P17947 1-270)
How it was run: as §1

[8] = biological target: SPIB (Homo sapiens, UniProt Q01892 1-262)
How it was run: as §1

[9] = biological target: T6, ELK3 (Homo sapiens, UniProt P41970 1-407)
T6 sequence: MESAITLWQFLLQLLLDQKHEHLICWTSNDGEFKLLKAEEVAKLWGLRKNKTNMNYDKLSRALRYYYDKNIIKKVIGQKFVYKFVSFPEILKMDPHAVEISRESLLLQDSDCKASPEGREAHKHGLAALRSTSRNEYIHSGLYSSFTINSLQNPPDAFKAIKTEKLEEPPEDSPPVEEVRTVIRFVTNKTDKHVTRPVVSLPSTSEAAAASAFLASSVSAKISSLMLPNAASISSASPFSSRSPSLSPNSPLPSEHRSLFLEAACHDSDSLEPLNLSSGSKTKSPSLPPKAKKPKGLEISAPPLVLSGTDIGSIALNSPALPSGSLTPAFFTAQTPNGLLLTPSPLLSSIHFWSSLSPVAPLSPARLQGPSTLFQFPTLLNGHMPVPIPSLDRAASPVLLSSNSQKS
How it was run: as §1

[10] = biological target: T7, FEV (Homo sapiens, UniProt Q99581 1-238)
T7 sequence: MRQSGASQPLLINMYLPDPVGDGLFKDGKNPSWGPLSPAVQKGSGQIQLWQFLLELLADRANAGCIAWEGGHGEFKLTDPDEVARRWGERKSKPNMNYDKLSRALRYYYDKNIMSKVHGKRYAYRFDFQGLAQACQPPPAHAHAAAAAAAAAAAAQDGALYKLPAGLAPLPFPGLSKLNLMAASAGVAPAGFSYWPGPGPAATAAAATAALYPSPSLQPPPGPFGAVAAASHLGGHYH
How it was run: as §1

[11] = biological target: ETV5 (Homo sapiens, UniProt P41161 1-510)
How it was run: as §1

[12] = biological target: T8, SPIC (Homo sapiens, UniProt Q8N5J4 1-248)
T8 sequence: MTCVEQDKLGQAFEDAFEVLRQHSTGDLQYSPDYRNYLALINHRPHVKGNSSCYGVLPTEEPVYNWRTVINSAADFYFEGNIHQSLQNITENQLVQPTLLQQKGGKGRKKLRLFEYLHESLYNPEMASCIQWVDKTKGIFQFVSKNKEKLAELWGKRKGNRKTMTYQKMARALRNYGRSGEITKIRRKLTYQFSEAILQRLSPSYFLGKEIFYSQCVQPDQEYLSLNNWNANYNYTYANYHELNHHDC
How it was run: as §1

[13] = biological target: ELF4 (Homo sapiens, UniProt Q99607 1-663)
How it was run: as §1

[14] = biological target: T9, ELK4 (Homo sapiens, UniProt P28324-2 1-405)
T9 sequence: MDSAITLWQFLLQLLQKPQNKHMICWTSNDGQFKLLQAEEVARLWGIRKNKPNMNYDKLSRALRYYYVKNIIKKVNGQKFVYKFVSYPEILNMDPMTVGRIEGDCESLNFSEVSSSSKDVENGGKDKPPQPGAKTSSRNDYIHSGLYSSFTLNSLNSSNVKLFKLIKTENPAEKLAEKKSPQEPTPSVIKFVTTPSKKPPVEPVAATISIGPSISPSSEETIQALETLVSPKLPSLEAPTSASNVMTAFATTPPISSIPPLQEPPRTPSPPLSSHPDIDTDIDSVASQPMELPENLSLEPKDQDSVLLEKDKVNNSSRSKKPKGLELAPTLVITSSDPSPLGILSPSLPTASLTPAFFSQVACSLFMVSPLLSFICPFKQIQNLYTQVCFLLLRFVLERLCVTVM
How it was run: as §1

[15] = biological target: T10, ETV2 (Homo sapiens, UniProt O00321 1-342)
T10 sequence: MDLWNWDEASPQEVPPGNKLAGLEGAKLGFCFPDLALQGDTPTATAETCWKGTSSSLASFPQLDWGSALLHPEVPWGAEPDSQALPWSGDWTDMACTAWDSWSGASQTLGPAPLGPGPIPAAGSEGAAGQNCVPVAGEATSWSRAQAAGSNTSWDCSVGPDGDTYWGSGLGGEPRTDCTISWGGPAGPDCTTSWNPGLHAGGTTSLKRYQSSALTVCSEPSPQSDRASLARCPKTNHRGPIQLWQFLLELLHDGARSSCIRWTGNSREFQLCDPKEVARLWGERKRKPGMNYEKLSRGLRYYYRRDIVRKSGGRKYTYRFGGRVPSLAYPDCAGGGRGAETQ
How it was run: as §1

[16] = biological target: T11, ELF3 (Homo sapiens, UniProt P78545 1-371)
T11 sequence: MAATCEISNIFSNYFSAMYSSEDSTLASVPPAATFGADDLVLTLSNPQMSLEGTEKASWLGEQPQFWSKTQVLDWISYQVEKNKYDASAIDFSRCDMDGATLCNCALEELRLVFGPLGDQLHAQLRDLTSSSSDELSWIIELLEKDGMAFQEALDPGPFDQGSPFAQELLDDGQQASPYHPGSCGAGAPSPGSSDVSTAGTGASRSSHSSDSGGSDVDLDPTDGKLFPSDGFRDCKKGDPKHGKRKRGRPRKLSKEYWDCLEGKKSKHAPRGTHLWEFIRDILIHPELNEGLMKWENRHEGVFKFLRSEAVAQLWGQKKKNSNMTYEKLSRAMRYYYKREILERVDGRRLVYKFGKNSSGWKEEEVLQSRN
How it was run: as §1

[17] = biological target: ETV1 (Homo sapiens, UniProt P50549 1-477)
How it was run: as §1

Chain of ELF1 (P32519 whole entry): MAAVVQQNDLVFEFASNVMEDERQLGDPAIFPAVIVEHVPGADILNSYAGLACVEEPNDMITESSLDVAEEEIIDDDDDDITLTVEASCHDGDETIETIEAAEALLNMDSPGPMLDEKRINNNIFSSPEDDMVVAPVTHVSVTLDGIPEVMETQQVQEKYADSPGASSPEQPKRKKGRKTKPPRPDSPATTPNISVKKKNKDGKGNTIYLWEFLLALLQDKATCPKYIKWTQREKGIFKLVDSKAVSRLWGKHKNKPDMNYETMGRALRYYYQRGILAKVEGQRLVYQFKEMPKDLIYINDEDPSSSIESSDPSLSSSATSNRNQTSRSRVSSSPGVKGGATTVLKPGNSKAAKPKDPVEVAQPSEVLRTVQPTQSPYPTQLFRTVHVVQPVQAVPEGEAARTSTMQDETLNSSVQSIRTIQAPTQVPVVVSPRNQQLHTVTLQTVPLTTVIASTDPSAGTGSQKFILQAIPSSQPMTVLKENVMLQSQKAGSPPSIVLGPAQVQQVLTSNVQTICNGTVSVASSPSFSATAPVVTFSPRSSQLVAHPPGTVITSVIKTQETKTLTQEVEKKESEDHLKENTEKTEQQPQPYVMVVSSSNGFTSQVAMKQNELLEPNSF
Chain of ETV1 (P50549 whole entry): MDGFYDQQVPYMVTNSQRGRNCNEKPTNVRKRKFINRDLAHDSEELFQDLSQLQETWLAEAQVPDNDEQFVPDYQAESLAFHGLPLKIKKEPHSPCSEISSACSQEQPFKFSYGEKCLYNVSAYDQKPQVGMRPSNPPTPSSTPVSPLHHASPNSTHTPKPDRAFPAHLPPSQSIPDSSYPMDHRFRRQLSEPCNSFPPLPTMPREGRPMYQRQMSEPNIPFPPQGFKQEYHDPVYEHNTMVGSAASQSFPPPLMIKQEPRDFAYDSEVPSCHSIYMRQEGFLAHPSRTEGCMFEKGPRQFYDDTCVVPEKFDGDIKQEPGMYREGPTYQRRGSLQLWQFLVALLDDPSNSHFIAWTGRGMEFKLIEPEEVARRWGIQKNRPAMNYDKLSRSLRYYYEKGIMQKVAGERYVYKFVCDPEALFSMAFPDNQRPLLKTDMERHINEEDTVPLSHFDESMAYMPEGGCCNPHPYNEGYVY
Chain of SPIB (Q01892 whole entry): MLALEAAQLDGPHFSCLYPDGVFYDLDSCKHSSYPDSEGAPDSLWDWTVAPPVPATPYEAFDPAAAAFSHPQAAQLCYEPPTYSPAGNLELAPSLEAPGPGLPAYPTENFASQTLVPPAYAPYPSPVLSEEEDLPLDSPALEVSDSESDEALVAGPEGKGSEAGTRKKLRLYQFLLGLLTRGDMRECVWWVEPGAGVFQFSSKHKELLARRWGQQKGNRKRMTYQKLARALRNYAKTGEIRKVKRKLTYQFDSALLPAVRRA
Chain of ELF4 (Q99607 whole entry): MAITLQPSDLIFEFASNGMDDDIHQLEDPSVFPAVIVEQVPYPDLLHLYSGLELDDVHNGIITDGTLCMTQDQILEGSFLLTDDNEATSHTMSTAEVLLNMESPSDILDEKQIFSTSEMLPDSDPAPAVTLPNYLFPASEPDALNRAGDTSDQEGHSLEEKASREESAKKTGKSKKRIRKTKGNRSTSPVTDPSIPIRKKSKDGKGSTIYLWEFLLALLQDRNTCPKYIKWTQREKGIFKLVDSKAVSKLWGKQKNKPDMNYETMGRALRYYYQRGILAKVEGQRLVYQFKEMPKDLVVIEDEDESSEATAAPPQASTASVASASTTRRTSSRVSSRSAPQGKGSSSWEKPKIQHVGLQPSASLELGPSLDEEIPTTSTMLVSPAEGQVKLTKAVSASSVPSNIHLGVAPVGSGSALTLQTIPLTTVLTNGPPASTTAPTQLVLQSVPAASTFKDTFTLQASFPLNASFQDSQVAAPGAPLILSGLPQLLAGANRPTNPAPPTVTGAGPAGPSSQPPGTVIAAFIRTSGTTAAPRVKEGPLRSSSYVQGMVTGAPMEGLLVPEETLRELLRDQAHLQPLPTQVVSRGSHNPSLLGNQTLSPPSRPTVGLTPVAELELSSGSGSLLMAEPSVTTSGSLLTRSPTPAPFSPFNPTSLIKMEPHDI
Chain of ETV5 (P41161 whole entry): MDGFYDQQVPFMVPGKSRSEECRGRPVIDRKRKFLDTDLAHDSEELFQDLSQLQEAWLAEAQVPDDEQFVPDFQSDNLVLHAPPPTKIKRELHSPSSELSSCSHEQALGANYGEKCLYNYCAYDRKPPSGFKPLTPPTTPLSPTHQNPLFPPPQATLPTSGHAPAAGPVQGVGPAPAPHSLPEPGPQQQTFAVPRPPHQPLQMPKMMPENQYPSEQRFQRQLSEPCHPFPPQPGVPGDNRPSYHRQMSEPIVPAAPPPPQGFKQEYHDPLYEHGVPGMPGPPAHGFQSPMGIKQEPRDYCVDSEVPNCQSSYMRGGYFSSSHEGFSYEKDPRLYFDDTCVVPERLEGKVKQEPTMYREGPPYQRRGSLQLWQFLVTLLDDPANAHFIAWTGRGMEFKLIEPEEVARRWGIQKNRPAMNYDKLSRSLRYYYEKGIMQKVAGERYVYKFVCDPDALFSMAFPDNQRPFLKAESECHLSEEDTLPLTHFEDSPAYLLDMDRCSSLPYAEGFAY

Sequence: TGTCAC
- binding signal [1]: 1.15 fold enrichment (6-mer frequency, TF over GST control)
- binding signal [2]: 1.11 fold enrichment (6-mer frequency, TF over GST control)
- binding signal [3]: 1.22 fold enrichment (6-mer frequency, TF over GST control)
- binding signal [4]: 1.11 fold enrichment (6-mer frequency, TF over GST control)
- binding signal [5]: 1.23 fold enrichment (6-mer frequency, TF over GST control)
- binding signal [6]: 1.22 fold enrichment (6-mer frequency, TF over GST control)
- binding signal [7]: 1.21 fold enrichment (6-mer frequency, TF over GST control)
- binding signal [8]: 1.31 fold enrichment (6-mer frequency, TF over GST control)
- binding signal [9]: 1.2 fold enrichment (6-mer frequency, TF over GST control)
- binding signal [10]: 1.2 fold enrichment (6-mer frequency, TF over GST control)
- binding signal [11]: 1.15 fold enrichment (6-mer frequency, TF over GST control)
- binding signal [12]: 1.31 fold enrichment (6-mer frequency, TF over GST control)
- binding signal [13]: 1.22 fold enrichment (6-mer frequency, TF over GST control)
- binding signal [14]: 1.25 fold enrichment (6-mer frequency, TF over GST control)
- binding signal [15]: 1.24 fold enrichment (6-mer frequency, TF over GST control)
- binding signal [16]: 1.2 fold enrichment (6-mer frequency, TF over GST control)
- binding signal [17]: 1.18 fold enrichment (6-mer frequency, TF over GST control)
